From paper PMC8384837, “Expanding the binding specificity for RNA recognition by a PUF domain”
Positions count from the first letter of the chain named.

Experiments:
Test in all cases: yeast three-hybrid, YBZ-1, SC-Leu-His + 0.5 mM 3-AT, 4 days
Settings in all cases: tags: N-Gal4 AD-HA kept; label: inside an RPR1-promoter hybrid RNA with tandem MS2 sites; ssRNA
[1] = target: PUM1 PUF domain R3-HRR (Homo sapiens, UniProt Q14671 828-1176, C935H;Q939R)
Summary of the method: (§1)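 The interaction score is the log change in variant frequency from input to selection. Scores were computed in log2 with a pseudocount of 1 for absent variants, using Illumina sequencing of PCR-amplified repeat regions. The input came from four days on SC-Leu and the selection from four days on SC-Leu-His + 0.5 mM 3-AT. The cells were strain YBZ-1 (LexA–MS2 coat fusion, HIS3 reporter) co-expressing Pumilio-1 PUF domain libraries and matching RNA elements from a centromeric plasmid.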

[2] = target: T1, PUM1 PUF domain R6-QWS (Homo sapiens, UniProt Q14671 828-1176, N1043Q;Y1044W;Q1047S)
T1 sequence: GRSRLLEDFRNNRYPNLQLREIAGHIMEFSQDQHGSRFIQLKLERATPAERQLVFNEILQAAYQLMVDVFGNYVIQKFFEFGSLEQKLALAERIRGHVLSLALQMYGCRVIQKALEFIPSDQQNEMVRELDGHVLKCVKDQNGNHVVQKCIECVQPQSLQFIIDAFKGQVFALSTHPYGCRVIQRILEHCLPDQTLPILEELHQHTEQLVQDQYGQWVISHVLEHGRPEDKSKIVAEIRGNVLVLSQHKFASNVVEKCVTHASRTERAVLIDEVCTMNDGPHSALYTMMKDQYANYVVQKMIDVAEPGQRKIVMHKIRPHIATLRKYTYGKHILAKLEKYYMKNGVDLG
Summary of the method: as §1

[3] = target: T2, PUM1 PUF domain R6-TFQ (Homo sapiens, UniProt Q14671 828-1176, N1043T;Y1044F)
T2 sequence: T1 sequence with Q216T, W217F, S220Q
Summary of the method: as §1

[4] = target: PUM1 PUF domain R7-CHP (Homo sapiens, UniProt Q14671 828-1176, S1079C;N1080H;E1083P)
Summary of the method: as §1

[5] = target: PUM1 PUF domain R5-MYG (Homo sapiens, UniProt Q14671 828-1176, C1007M;R1008Y;Q1011G)
Summary of the method: as §1

[6] = target: PUM1 PUF domain R3-VRL (Homo sapiens, UniProt Q14671 828-1176, C935V;Q939L)
Summary of the method: as §1

[7] = target: PUM1 PUF domain R4-YRC (Homo sapiens, UniProt Q14671 828-1176, N971Y;H972R;Q975C)
Summary of the method: as §1

[8] = target: PUM1 PUF domain R4-SIG (Homo sapiens, UniProt Q14671 828-1176, N971S;H972I;Q975G)
Summary of the method: as §1

[9] = target: PUM1 PUF domain R2-DWL (Homo sapiens, UniProt Q14671 828-1176, N899D;Y900W;Q903L)
Summary of the method: as §1

[10] = target: PUM1 PUF domain R3-RDK (Homo sapiens, UniProt Q14671 828-1176, C935R;R936D;Q939K)
Summary of the method: as §1

GGCUAGAACUAGUGGAUCCCCCGGCGCCCGGCGGCUCGAGCCCGGGUAAGUGUAAGUAGUCUGCAUGCCGCCGGGCGCCAUGCCUGCAGGUCGACUCUAGAAAACAUG
binding signal [1]: 2.66 log2 enrichment (interaction score)

GGCUAGAACUAGUGGAUCCCCCGGCGCCCGGCGGCUCGAGCCCGGGUAAGUGGAAAUAGUCUGCAUGCCGCCGGGCGCCAUGCCUGCAGGUCGACUCUAGAAAACAUG
binding signal [2]: 3.82 log2 enrichment (interaction score)

GGCUAGAACUAGUGGAUCCCCCGGCGCCCGGCGGCUCGAGCCCGGGUAAGUGAAAAUAGUCUGCAUGCCGCCGGGCGCCAUGCCUGCAGGUCGACUCUAGAAAACAUG
binding signal [3]: 6.64 log2 enrichment (interaction score)

GGCUAGAACUAGUGGAUCCCCCGGCGCCCGGCGGCUCGAGCCCGGGUAAGUCUAAAUAGUCUGCAUGCCGCCGGGCGCCAUGCCUGCAGGUCGACUCUAGAAAACAUG
binding signal [4]: 2.32 log2 enrichment (interaction score)

GGCUAGAACUAGUGGAUCCCCCGGCGCCCGGCGGCUCGAGCCCGGGUAAGUGUUAAUAGUCUGCAUGCCGCCGGGCGCCAUGCCUGCAGGUCGACUCUAGAAAACAUG
binding signal [5]: 3.99 log2 enrichment (interaction score)

GGCUAGAACUAGUGGAUCCCCCGGCGCCCGGCGGCUCGAGCCCGGGUAAGUGUAAAUAGUCUGCAUGCCGCCGGGCGCCAUGCCUGCAGGUCGACUCUAGAAAACAUG
binding signal [6]: 3.56 log2 enrichment (interaction score) | binding signal [2]: 3.91 log2 enrichment (interaction score) | binding signal [5]: 1.26 log2 enrichment (interaction score) | binding signal [7]: 4.13 log2 enrichment (interaction score) | binding signal [8]: 3.64 log2 enrichment (interaction score)

GGCUAGAACUAGUGGAUCCCCCGGCGCCCGGCGGCUCGAGCCCGGGUAAGUGUAAAAAGUCUGCAUGCCGCCGGGCGCCAUGCCUGCAGGUCGACUCUAGAAAACAUG
binding signal [9]: 6.44 log2 enrichment (interaction score)

GGCUAGAACUAGUGGAUCCCCCGGCGCCCGGCGGCUCGAGCCCGGGUAAGUGUAAUUAGUCUGCAUGCCGCCGGGCGCCAUGCCUGCAGGUCGACUCUAGAAAACAUG
binding signal [10]: 2.64 log2 enrichment (interaction score) | binding signal [1]: 0.15 log2 enrichment (interaction score)
